High-throughput results (PubChem BioAssay)
Rows were chosen to be rich in hits. Some 5.7% of all compounds tested hit in one or more screens of this group.
IL-1B inflam inh: inhibitors of inflammasome signaling (IL-1 beta secretion) | THP-1 LPS/ATP IL-1B secretion, AlphaLISA, 16 h; hits give low values | activity change, % at 57.5 µM | 360,000 tested, 4.7% active | AID 743279; in the data active means activity change below about -50%; inconclusive means mostly about -30% to -49%; further: on the % scale 0 is the no-effect control and ±100 the full control effect
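THP-1 cells pretreated 1 hr with compounds (up to 57.5 uM final), then stimulated with LPS (250 ng/mL final) plus ATP (1.25 mM final); secreted IL-1B measured by AlphaLISA after 16 hr, decreased signal indicating inhibition.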
TGFb inhibitor: inhibitors of TGF-b signaling; HepG2 CAGA-GFP TGF-b/SMAD3 reporter, GFP fluorescence, 18 h; TGF-beta stimulated, 500 pg/mL final; Potency, µM (titrated, usually from 46.1 µM), for inactives: at the top dose activity, negative = inhibition, usual class: inhibitors; 410,000 tested, 1.2% active; AID 588855; further: potency means the concentration at half of the fitted maximal effect; on the % scale 0 is the no-effect control and ±100 the full control effect; nearly all actives have a fitted effect of over 65% in size
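Per well, imaged GFP fluorescence of HEPG2 CAGA-GFP cells gives the signal; cells get compound, then TGF-beta (500 pg/mL final), 18 h at 37 degrees C; %Activity versus -TGF-beta and +DMSO controls.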
HepG2 viability: counter-screen for TGF-b inhibitors: cytotoxicity in HepG2 cells; HepG2 CAGA-GFP viability, ATP luminescence, 18 h; Potency, µM (titrated, usually from 46.1 µM), for inactives: at the highest dose activity change, negative = cytotoxicity, hits mostly cytotoxic; 410,000 tested, 0.76% active; further: potency means the concentration at half of the fitted maximal effect
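HepG2 CAGA-GFP cells (1000/well, DMEM with 1% FBS) received compound, then TGF-beta at 500 pg/mL final, and were incubated 18 hours at 37 degrees C. Viability was read by CellTiter-Glo luminescence. Media-only wells were set as complete cell-killing and DMSO as no toxicity.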
ATXN viability: reduces viability in counter-screen for ATXN expression inhibitors; 400,000 tested, 0.49% active; S2 cells (HEK-293 line with an ATXN2-luciferase reporter) viability, CellTiter-Fluor protease fluorescence, 24 h; Potency, µM (series often up to 56.7 µM), usual class: cytotoxic; further: potency means the concentration at half of the fitted maximal effect; nearly all actives have a fitted effect of over 40% in size
ATXN2 expr inh: ATXN2 expression inhibition. HEK-293 ATXN2-luciferase reporter, luminescence, 24 h. 360,000 tested, 0.72% active. AID 1745845. Potency, µM (top dose mostly 57 µM), inactives show at the highest dose activity change, negative = inhibition, actives largely listed as inhibitors; further: potency means the concentration at half of the fitted maximal effect; on the % scale 0 is the no-effect control and ±100 the full control effect; nearly all actives have a fitted effect of over 55% in size
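ATXN2-luciferase reporter cells (luciferase flanked by upstream and downstream ATXN2 gene portions) were treated 24 h at 37 °C with compounds at up to 57 uM. SteadyGlo luminescence gave expression; GF-AFC fluorescence gave viability.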
The depositor's hits bear a star; i = inactive; ? = inconclusive; · = no result given; ! = not active in a repeat. Unless noted, the call rests on the fitted dose curve; in most records, active means well fitted curve in the direction sought with a large enough effect; inconclusive means small, poorly fitted or top-dose-only effect, or another doubt; inactive means no such curve, though single readings can be large; an effect the other way counts as inactive or inconclusive.

SMILES	IL-1B inflam inh	TGFb inhibitor	HepG2 viability	ATXN viability	ATXN2 expr inh
CC(=O)N1c2ccc(C)cc2C(c2ccccc2)CC1C (stereo unspecified)	-55*	-29%	-19%	i	75%
CC(C)Oc1ccc(-c2nc(-c3cccnc3)no2)cc1	·	28%	-24%	·	·
COC(=O)c1cc(C)nc2c1C(=O)C(=O)C=C2N1CCOCC1	-100*	4.5µM*	5µM*	3.2µM*	3.5µM*
CC(=O)N1CCN(C(=O)c2ccc(Cl)c(S(=O)(=O)N3CCc4ccccc43)c2)CC1	27	-9%	0%	i	20%
CCOc1ccc(S(=O)(=O)NCC(c2cccs2)S(=O)(=O)c2ccc(C)cc2)cc1 (stereo unspecified)	·	5µM*	-36%	·	·
O=C(CCCCn1c(=O)[nH]c2ccccc2c1=O)N1CCN(c2cccc(C(F)(F)F)c2)CC1	-27	-8%	-28%	?	-36%
Cc1ccnc2c(Cl)cccc12	·	?	-25%	·	·
O=C1NC[C@H](Cc2ccc(O)cc2)N(C[C@@H]2CCCN2C[C@H](Cc2ccccc2)N2C[C@H](Cc3ccc(O)cc3)N(CC3CCCCC3)C(=O)C2=O)C1=O	-1	·	·	i	20%
C/C(=N/Nc1ccc([N+](=O)[O-])cc1)c1ccc(C)cc1C	-81*	3.5µM*	-37%	?	-13%
CCCCCCCCN1[C@@H](CC(C)=O)c2ccc(/C=C/C(C)=O)cc2S1(=O)=O	·	?	-16%	·	·
CCc1ccc(C(O)c2ncc(-c3ccc(C(F)(F)F)cc3)[nH]2)cc1 (stereo unspecified)	-7	16µM*	-75%	i	-17%
Clc1cccc(-c2cc3nc4c(c(NCc5ccco5)n3n2)CCCC4)c1	-96*	?	-23%	i	96%
CC(C)c1ccc(Nc2cc(C(=O)NCCCN(C)Cc3ccccc3)c3ccccc3n2)cc1	·	-10%	-18%	·	·
CCc1cccc(OCCn2nc(C(=O)O)c3ccccc3c2=O)c1	-90*	-2%	16%	i	?
CC(C)(C)c1[nH]nc2c1C(c1ccco1)C(C#N)=C(N)O2 (stereo unspecified)	-67*	-21%	11%	i	·
COc1ccccc1CNC(=O)CC1N=C2c3ccccc3N=C(SCC(=O)Nc3ccc(F)cc3)N2C1=O (stereo unspecified)	·	-25%	-30%	i	2%
O=C(/C=C/C(Cl)(Cl)Cl)Nc1ccc(Cl)cc1	-104*	?	13µM*	?	?
CC1=C(C(=O)OCc2ccc3c(c2)OCO3)C(c2ccccc2)NC(=O)N1 (stereo unspecified)	-6	3%	-10%	i	?
O=C1c2ccccc2-c2nnc(-c3ccc(F)cc3)cc21	13	-9%	-11%	i	-35%
C=C1CCC2[C@](C)(CO)[C@H](O)CC[C@@]2(C)[C@@H]1C/C=C1\C(=O)OC[C@H]1O (stereo partly specified)	-88*	32%	9%	?	?
CCOc1cccc2sc(N(CCCN(C)C)C(=O)c3ccc(S(=O)(=O)N(C)Cc4ccccc4)cc3)nc12	i	?	-84%	·	?
COc1ccc(/C=C(\C#N)C(=O)NCc2ccccc2)cc1O	-86*	-1%	-10%	i	15%
NC(=O)[C@@H]1CSSCCC(=O)N[C@@H](CCCCN=C(N)N)C(=O)NCC(=O)N[C@@H](CC(=O)O)C(=O)N[C@@H](Cc2c[nH]c3ccccc23)C(=O)N2CCC[C@H]2C(=O)N1	·	·	·	i	9%
C/C(=N\Nc1nc2c(s1)CCCC2)c1ccc(Cl)cc1	-55*	?	-21%	i	5%
CN(C)c1ccc(/C=C2\NC(=O)NC2=O)cc1	·	-1%	-2%	·	·
SMILES	IL-1B inflam inh	TGFb inhibitor	HepG2 viability	ATXN viability	ATXN2 expr inh
CCOC(=O)c1c(C)[nH]c(C)c1S(=O)(=O)NCC(=O)Nc1ccc(C)c(N(C)C)c1	·	-23%	-4%	i	11%
O=C1[C@@H]2[C@@H]3C[C@@H]([C@H]4ON=C(c5ccc(Cl)cc5Cl)[C@@H]34)[C@@H]2C(=O)N1C1CCCCC1	-55*	?	49%	i	-3%
COc1ccc(CNC(=O)[C@@H]2CC=C[C@@H]3CCN(Cc4ccc(OC)c(OC)c4)C(=O)[C@@H]32)cc1	·	3%	-41%	·	·
O=C(Nc1cc(F)ccc1F)c1ccc2c(c1)nnn2C1CCCC1	·	-23%	-24%	i	10%
O=C(Nc1cccc(N2CCC(NCc3cnn(-c4ccccc4)n3)CC2)c1)c1cccnc1	·	·	·	i	·
O=C(Cc1ccc(Br)cc1)Nc1cccc(-c2cn3c(n2)SCC3)c1	-76*	-1%	-20%	i	-12%
